High-throughput results: PubChem, National Center for Advancing Translational Sciences (NCATS)
Compounds with a hit are over-represented: about 3.6% of the library has one in this group of screens.
A549 tox: A549 cytotoxicity, counter-screen for Nrf2 inhibitors | A549 ARE-Fluc cells, CellTiter-Fluor viability, 18-24 h | Potency, µM (titrated, usually from 46 µM), inactives show top-dose activity change, negative = cytotoxicity, most hits filed as inhibitors | 0.16% of 390,000 active | AID 504648; note: % is set by controls: 0 for no effect and ±100 for the full control effect
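A549 ARE-Fluc cells in 5% FBS OPTI-MEM, 5000 cells/well, rested 2 h then exposed to compounds in concentration-response for 18-24 h at 37 °C. Viability by CellTiter-Fluor fluorescence (Ex 405/Em 525) after 30 min; luciferase luminescence (BugLite, 15 min, RT) read afterwards.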
Nrf2 block: blocks Nrf2 signaling. 2.1% of 360,000 active. A549 ARE-Fluc reporter, luciferase luminescence, 18-24 h. AID 504444. Potency, µM (highest dose often 46 µM), for inactives: at the highest dose activity change, negative = inhibition, usual class: inhibitors; note: % is set by controls: 0 for no effect and ±100 for the full control effect; nearly all actives have a fitted effect of over 60% in size
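Reporter: ARE-Fluc in A549. Exposure: 18-24 h, 37 °C, 5% CO2, 5% FBS OPTI-MEM. Readouts: fluorescent cytotoxicity (CellTiter-Fluor), then luminescent Nrf2 signal after BugLite.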
Nrf2 activator: Nrf2 pathway activation; AREc32 ARE-luciferase reporter (MCF7-derived line), luminescence, 24 h; AID 624171; 0.31% of 410,000 active; Potency, µM (doses to about 46.1 µM), inactives show top-dose activation, most hits filed as activators; note: % of control where 0% means no effect; nearly all actives have a fitted effect of over 65% in size
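Luciferase luminescence (Steady-Glo, 30 min at room temperature) served as the read-out of ARE activation in AREc32 cells treated with compounds for 24 hr at 37 deg C.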
HepG2 tox: kills HepG2 cells in TGF-b inhibitor counter-screen; Potency, µM (top dose mostly 46.1 µM), for the others: at the highest dose activity change, negative = cytotoxicity, hits mostly cytotoxic; 0.76% of 410,000 active; HepG2 CAGA-GFP viability, ATP luminescence, 18 h
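CellTiter-Glo luminescence gave cytotoxicity after 18 hours at 37 degrees C. The cells were HepG2 CAGA-GFP in 1% FBS DMEM, stimulated with 500 pg/mL TGF-beta after compound addition. %Activity was normalised to no-cell wells (complete cell-killing) and DMSO (no toxicity), and curves were fitted and classified.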
TGFb inhibitor: inhibitors of TGF-b signaling. HepG2 CAGA-GFP TGF-b/SMAD3 reporter, GFP fluorescence, 18 h; TGF-beta stimulated, 500 pg/mL final. 1.2% of 410,000 active. Potency, µM (highest dose often 46.1 µM), for the others: at the top dose activity, negative = inhibition, usual class: inhibitors; note: % is set by controls: 0 for no effect and ±100 for the full control effect; nearly all actives have a fitted effect of over 65% in size
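HEPG2 CAGA-GFP, 1000 cells/well; 2 h settle, 37 C; cpd via pin tool; TGF-b 500 pg/mL final; 18 h, 37 C; GFP imaging ex488/em500-530; %Activity normalised to -TGF-b and +DMSO controls; CRC fit, curve class.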
Active calls of the source: *; ? = inconclusive; nt = no result given; [ ] = remark or other dose. Calls come from the whole dose curve; as a rule, active = well fitted curve in the direction sought with a large enough effect; inconclusive = small, poorly fitted or top-dose-only effect, or another doubt; inactive = no such curve, though single readings can be large; an effect the other way counts as inactive or inconclusive. Potency is the fitted concentration of half-maximal effect.

SMILES | A549 tox | Nrf2 block | Nrf2 activator | HepG2 tox | TGFb inhibitor
NC(c1csc(NC(=O)c2cccc(OC(F)(F)F)c2)n1)c1ccccc1Cl (configuration not stated) | nt | nt | 0% | -84% | 11µM*
O=C(CN1C(=O)/C(=C/c2ccccc2F)Oc2ccccc21)N1CCN(c2ccccn2)CC1 | 2% | 3% | 10% | -22% | -18%
O=S(=O)(c1ccc(NC(=S)N/N=C/c2ccc(Oc3ccccc3)cc2)cc1)N1CCOCC1 | 2% | -6% | -1% | 4% | -2%
CCOC(=O)C1CCN(C(=O)Cn2ncc3c4ccccc4n(C)c3c2=O)CC1 | -2% | 4% | 0% | 2% | 5%
c1ccc(CNc2nc(-c3ccccn3)nc3ccccc23)cc1 | -17% | 16µM* | -1% | -9% | 0%
COc1ccc(C(=O)Nc2ccc(-c3nnn(CC(=O)N4CCN(C(=O)c5ccco5)CC4)n3)cc2)cc1 | -1% | -6% | -1% | -1% | -3%
COc1ccccc1NS(=O)(=O)c1cccc(C(=O)N/N=C/c2c(C)nn(-c3ccccc3)c2N2CCCC2)c1 | -2% | 18µM* | 3% | -21% | 0%
c1nc(NCc2ccc3c(c2)OCO3)c2cc(-c3ccc4c(c3)OCCO4)ccc2n1 | 2% | 23µM* | 7% | -11% | ?
Nc1c(N(CCC2=CCCCC2)C(=O)COc2ccc(F)cc2Cl)c(=O)[nH]c(=O)n1Cc1ccccc1 | ? | 23µM* | 0% | 3.5µM* | 3.2µM*
CC1C/C(=C/c2ccccn2)C(=O)/C(=C/c2ccccn2)C1 (configuration not stated) | ? | 16µM* | -1% | -108% | 1.3µM*
COc1ccc(Cn2ccc3nc(C)c(C(=O)N4CCN(c5cc(C)ccc5C)CC4)cc3c2=O)cc1 | -23% | -13% | 3% | -20% | 16µM*
O=C(NCc1nc2ccccc2[nH]1)C1=C[C@@H](c2ccc(Br)cc2)C[C@@H](OCCCCO)O1 | -9% | -23% | 14% | -38% | -16%
Cc1ccc(S(=O)(=O)N2CCN(C(=O)c3ccc(COc4ccccc4)o3)CC2)cc1 | -4% | 23µM* | 0% | -21% | 5%
CC(NC(=O)COC(=O)CNC(=O)c1ccccc1Cl)C1CC2CCC1C2 (configuration not stated) | 3% | 3% | 3% | 0% | 0%
COc1ccccc1NC(=O)C1=C(C)Nc2nc(-c3cccnc3)nn2C1c1ccccn1 (configuration not stated) | 3% | 6% | 0% | 13% | 9%
CC(=O)Oc1ccc(N2C(=O)C3C4C=CC(CO)(O4)C3C2=O)cc1 (configuration not stated) | -4% | nt | 9% | 17% | 8%
CCOc1ccc(CCNC(=O)CCn2c(=O)c3cccn3c3ccc(F)cc32)cc1 | -9% | ? | -1% | -3% | 0%
CCOC(=O)c1cnc2ccc(OCC)cc2c1Nc1cc(Cl)c(OC)cc1OC | 0% | -8% | -1% | -18% | -4%
COc1ccccc1NS(=O)(=O)c1ccc(C(=O)N2CCN(c3ccccc3)CC2)cc1 | 1% | -23% | 0% | -20% | -11%
O=C1OC(/C(=C\Nc2cc(Cl)ccc2O)[N+](=O)[O-])c2ccccc21 (configuration not stated) | -8% | ? | 11µM* | -7% | -12%
COc1ccc(NC(=O)CSc2ncnc3c2cnn3CCc2ccccc2)cc1 | -5% | 7% | 3% | 4% | 0%
CCOC(=O)N1CCN(C(=S)NC(=O)c2cncc(Br)c2)CC1 | 0% | 12% | 2% | 6% | -10%
CN(C(=O)COC(=O)c1ccc(C(C)(C)C)cc1)C1CCS(=O)(=O)C1 (configuration not stated) | -6% | -7% | 0% | -5% | ?
CC(C)CCNC(=O)Nc1ccc2c(c1)N(C)C(=O)c1ccccc1S2 | 0% | 6% | -1% | -60% | 22µM*
O=C(Cn1c(SCC(=O)Nc2ccc(F)cc2)nc2ccccc21)NCc1ccc(Cl)cc1 | -15% | nt | -2% | -98% | 13µM*
SMILES | A549 tox | Nrf2 block | Nrf2 activator | HepG2 tox | TGFb inhibitor
C#CCN(C[C@@H]1[C@@H](OC(=O)NCC2CCCCC2)[C@@H](OC(=O)NCC2CCCCC2)Cn2c(=O)ccc(=O)n21)S(=O)(=O)c1ccc(C)cc1 | nt | nt | ? | -87% | 7.1µM*
O=C(NCCCc1nc2ccccc2n1Cc1ccc(Cl)cc1)C1CCCCC1 | ? | ? | 6% | -30% | 10µM*
CN(C(=O)COC(=O)c1c2c(nc3ccccc13)/C(=C/c1cccc([N+](=O)[O-])c1)CCC2)C1CCS(=O)(=O)C1 (configuration not stated) | -5% | 1% | 3% | -7% | 4%
CC(C)CC(=O)c1c[nH]c(C(=O)NCc2cccnc2)c1 | -1% | ? | 3% | 2% | -10%
COc1ccc(CNC(=O)C2CCN(C(=O)c3ccc(-n4ccc5ccccc54)s3)CC2)cc1 | -25% | 21µM* | 3% | -36% | ?
CC(=O)NC(CC(=O)NC1CCCCC1)c1ccccc1 (configuration not stated) | -5% | 0% | 0% | 14% | 13%
Cc1ccccc1OCC(=O)N/N=C/c1cccc(Oc2ccc([N+](=O)[O-])cc2[N+](=O)[O-])c1 | -19% | ? | ? | -1% | ?
O=C(CCl)N(c1ccccc1)c1ccccc1 | -2% | -7% | -2% | 11µM* | ?
COc1ccc(/C=C/c2cccc[n+]2C)c(O)c1 | ? | -23% | 3% | -2% | ?
Cc1nc2c(C(=O)NCCc3ccc(Cl)cc3)cnn2c(C)c1Cc1ccc(F)cc1 | -3% | nt | 0% | -95% | 7.1µM*
COc1ccc(-c2csc(NC(C)=O)n2)cc1OC | -3% | 11% | 3% | 2% | 7%
COc1ccccc1N1CCN(C(=O)C(Cc2ccccc2)NC(=O)C2CCCCC2)CC1 (configuration not stated) | -6% | ? | 0% | 5% | -14%
CS(=O)(=O)N1CCN(c2ccccc2NC(=O)c2ccc([N+](=O)[O-])o2)CC1 | 0% | -14% | 8.9µM* | -26% | ?
Cc1csc(NC(=O)Cc2ccc(Br)cc2)n1 | -17% | -14% | 5% | -7% | 13%
Cc1cc(C)nc(Nc2cccc(Cl)c2)n1 | -5% | -2% | 8% | -2% | 7%
COCCSc1nnc(NC(=O)c2ccc(NC(C)=O)cc2)s1 | -5% | ? | 0% | 6% | 12%
CCOC(=O)c1cnc(-n2nc(C)cc2C)nc1NNc1nc(-c2ccccc2)cc(-c2ccccc2)n1 | ? | 8.2µM* | 0% | -17% | -6%
COc1ccc(CNC(=O)c2c(N)n(CCCN3CCOCC3)c3nc4ccccc4nc23)cc1 | nt | 16µM* | -3% | -115% | 11µM*
O=C(Nc1ccc2oc(-c3ccccc3F)nc2c1)c1ccc2c(c1)OCCO2 | ? | 13µM* | 0% | -54% | ?
